Hits are enriched below; roughly 14% of the tested compounds scored in any of these assays.
AID923: qHTS Assay for Allosteric/Competitive Inhibitors of Caspase-1: Spectroscopic Profiling in AFC Spectral Region. compound fluorescence, AFC spectral region (405/520 nm). AID 923, 2007. 75,000 tested, 1.1% active. Potency, µM (titrated, usually from 57.5 µM), for the others: top-dose fluorescence increase, most hits filed as activators; also: potency is read from the fitted curve at half-maximal effect; 0% is about no effect
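Titrations up to 57 uM read every 20 sec for 3 min (405/520 nm) with 50 nM caspase 1 and 5 uM Ac-WEHD-AFC, pH 7.5 HEPES buffer. Fluorescence-vs-time intercept gave baseline, scaled against on-plate AFC standard.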
4MU fluor: compound fluoresces in the 4-MU spectral region; compound autofluorescence, 340/450 nm, 4-MU equivalents; hits give high values; max dye-equivalent concentration, M; 59,000 tested, 11% active; in the data active = max dye-equivalent concentration above about 10 nM; inconclusive = mostly about 1.1 nM to 9.6 nM
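Compounds in 100 mM Tris, pH 8.0, incubated 15 min at room temperature, then fluorescence read at 340 nm excitation/450 nm emission. Signal converted to 4-MU dye-equivalent concentration using an on-plate six-point 4-MU standard curve.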
A350 fluor: A350 region autofluorescence | Compound autofluorescence, 340/450 nm, Alexa 350 dye-equivalents; hits give high values | max dye-equivalent concentration, M | 59,000 tested, 11% active | AID 590; in the data active = max dye-equivalent concentration above about 10 nM; inconclusive = mostly about 1.1 nM to 9.6 nM
CRE-bla Fsk: CRE-bla signaling modulation under forskolin stimulation | Potency, µM (titrated, usually from 38.2 µM), for the others: at the highest dose activity change, negative = inhibition, most hits filed as activators | 71,000 tested, 2.5% active | AID 662 | CHO CRE-bla reporter (cAMP response element driving beta-lactamase), forskolin EC10, beta-lactamase ratio; active = well fitted activation curve with a large enough effect in the signal ratio, with a control signal flat, not every such curve was filed as active; inconclusive = small, poorly fitted or top-dose-only effect, or effect the other way, or a change in a side signal; the % refers to the signal ratio; also: potency is read from the fitted curve at half-maximal effect; % of control where 0% means no effect
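Modulation of forskolin-driven signalling is measured in CHO cells carrying a CRE-controlled beta-lactamase reporter. Cells are stimulated with EC10 NKH 477 in the presence of titrated compound for 3 h at 37 °C, then loaded with CCF4 for 2 h at room temperature.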
HADH2 inhib: HADH2 (human) dehydrogenase inhibition; Q99714; recombinant HADH2, NADH fluorescence, beta-hydroxybutyryl-CoA; Potency, µM (top dose mostly 57.1 µM), for inactives: top-dose activity change, negative = inhibition, hits mostly inhibitors; 73,000 tested, 3.4% active; also: potency is read from the fitted curve at half-maximal effect; % is scaled to controls: 0 for no effect and ±100 for the full control effect; nearly all actives have a fitted effect of over 60% in size
Target sequence (Q99714 whole entry, looked up, one chain of several): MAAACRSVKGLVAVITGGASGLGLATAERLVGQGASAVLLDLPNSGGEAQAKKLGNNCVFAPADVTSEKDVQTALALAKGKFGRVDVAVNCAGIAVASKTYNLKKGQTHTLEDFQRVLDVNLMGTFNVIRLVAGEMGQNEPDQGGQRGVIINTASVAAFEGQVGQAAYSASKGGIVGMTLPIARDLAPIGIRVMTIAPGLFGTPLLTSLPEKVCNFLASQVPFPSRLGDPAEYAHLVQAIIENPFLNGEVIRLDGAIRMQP
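His-tagged recombinant enzyme from E. coli, 20 nM, preincubated 15 min RT with compound; reaction started with 1 mM NAD+ and 90 uM beta-hydroxybutyryl-CoA in 100 mM Tris-HCl pH 9.0. NADH fluorescence (ex 360/em 450) read over 4 min; last-minus-first difference.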
HSD17B inh: blocks hydroxysteroid 17-beta dehydrogenase activity; Q99714; recombinant HSD17B10, NADH fluorescence kinetic; Potency, µM (top dose mostly 57.1 µM), for the others: top-dose activity change, negative = inhibition, most hits filed as inhibitors; 75,000 tested, 7.6% active; AID 893;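 also: the protocol describes HADH2 (HSD17B10) and not the HSD17B4 of the title; potency is read from the fitted curve at half-maximal effect; % is scaled to controls: 0 for no effect and ±100 for the full control effect; nearly all actives have a fitted effect of over 70% in size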
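20 nM HADH2, pH 9.0 Tris/Tween; cpd preinc 15 min RT; start w/ 1 mM NAD+ + 90 uM b-hydroxybutyryl-CoA; kinetic fluor ex360/em450 q30s x 4 min; delta last-first.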
An asterisk follows results filed as active; ! = not confirmed by another sample; [ ] = remark or other dose. Unless noted, calls follow the shape of the dose curve; as a rule, active = well fitted curve in the direction sought with a large enough effect; inconclusive = small, poorly fitted or top-dose-only effect, or another doubt; inactive = no such curve, though single readings can be large; an effect the other way counts as inactive or inconclusive.

For COC(=O)c1c(OC)cc2c(c1C)Oc1c(Cl)c(OC(C)=O)c(Cl)c(C)c1C(=O)O2 the results were AID923 -4.2% and HSD17B inh -13.7%.
Screening CCOc1ccc(N2CCCn3c2nc2c3c(=O)n(CCc3ccccc3)c(=O)n2C)cc1 returned AID923 -0.5%, 4MU fluor 1.56e-08M*, A350 fluor 1.49e-08M*, CRE-bla Fsk 2.1%, HADH2 inhib 3.0% and HSD17B inh -11.4%.
Cc1nc(N2CCOCC2)c2nc(-c3ccccc3)n(CC(C)(C)CN(C)C)c2n1 was read as AID923 -0.1%, CRE-bla Fsk -7.3%, HADH2 inhib 29.9% and HSD17B inh 31.6µM*.
`CCCc1nnc(NC(=O)C2CCCO2)s1` (stereo unspecified) gave AID923 0.3%, 4MU fluor inactive, A350 fluor inactive, CRE-bla Fsk 0.9%, HADH2 inhib 1.7% and HSD17B inh 4.1%.
CCN(Cc1ccccc1)C(c1cc2cc(C)ccc2[nH]c1=O)c1nnnn1CCOC (stereo unspecified) was read as AID923 2.4%, 4MU fluor inconclusive, A350 fluor inconclusive, CRE-bla Fsk 2.8%, HADH2 inhib -1.8% and HSD17B inh 171.5%.
`CCCOc1ccc(C(=O)c2nc3c(n2O)CCCC3)cc1` gave AID923 0.0%, 4MU fluor inactive, A350 fluor inactive, CRE-bla Fsk inconclusive, HADH2 inhib -9.4% and HSD17B inh -1.9%.
For CC1(C)c2ccccc2N2CC(=O)N(CC(N)=O)C21C (stereo unspecified) the results were AID923 -1.0%, 4MU fluor 1.43e-06M*, A350 fluor 2.03e-06M*, CRE-bla Fsk inconclusive, HADH2 inhib -16.1% and HSD17B inh 0.1%.
CCC1c2ccc(C)n2CCN1C(=O)Nc1ccccc1OC (stereo unspecified) was read as AID923 17.6%, 4MU fluor 1.8e-08M*, A350 fluor 2.06e-08M*, CRE-bla Fsk -8.0%, HADH2 inhib -6.3% and HSD17B inh 31.6µM*.
Screening CN1CCN(c2nc(Nc3cccc(C(F)(F)F)c3)nc(N3CCOCC3)n2)CC1 returned AID923 0.5%, 4MU fluor inactive, A350 fluor inactive, CRE-bla Fsk 0.7%, HADH2 inhib -8.5% and HSD17B inh 5.1%.
`CCOC(=O)C(C)C1(O)c2ccccc2-c2ncccc21` (stereo unspecified) gave AID923 1.0%, 4MU fluor inactive, A350 fluor inactive, CRE-bla Fsk -3.2%, HADH2 inhib -0.6% and HSD17B inh 3.7%.
Screening c1ccc2nc(-c3nc4ccccc4[nH]3)ccc2c1 returned AID923 -0.1%, 4MU fluor 2.83e-08M*, A350 fluor 2.75e-08M*, CRE-bla Fsk 3.9%, HADH2 inhib 31.6µM* and HSD17B inh 10µM*.
Screening C=N[C@H](C(=O)N[C@@H]1C(=O)N2[C@@H]1SC(C)(C)[C@@H]2C(=O)O)c1ccccc1 returned AID923 3.4%[25.7 µM], 4MU fluor 6.81e-08M*, A350 fluor 5.96e-08M*, CRE-bla Fsk -3.6%[17.1 µM], HADH2 inhib -9.0%[25.6 µM] and HSD17B inh 1.6%[25.6 µM].
`COc1ccc(Nc2nc(N3CCCC3)nc3ccccc23)c(OC)c1` gave AID923 3.4%, 4MU fluor inconclusive, A350 fluor inconclusive, CRE-bla Fsk inconclusive, HADH2 inhib -5.2% and HSD17B inh 34.8%.
Screening COC(=O)CN(c1ccccn1)S(=O)(=O)c1ccccc1 returned AID923 -0.3%, 4MU fluor inactive, A350 fluor inactive, CRE-bla Fsk -1.8%, HADH2 inhib inconclusive and HSD17B inh 25.1µM*.
COc1cccc(CSCC(=O)O)c1 was read as AID923 -0.5%[11.5 µM], 4MU fluor inactive, A350 fluor inactive, CRE-bla Fsk 6.6%[7.6 µM], HADH2 inhib 15.1%[11.4 µM] and HSD17B inh 4.4%[11.4 µM].
Screening Cc1nc(C)c(C(=O)Nc2nc3c(C)cccc3s2)o1 returned AID923 4.8%, 4MU fluor 1.63e-08M*, A350 fluor 2.19e-08M*, CRE-bla Fsk inconclusive, HADH2 inhib 7.94µM* and HSD17B inh 25.1µM*.
Cc1cc(C)c2c(=O)n(CC(=O)N3CCC(Cc4ccccc4)CC3)sc2n1 was read as AID923 -0.1%, CRE-bla Fsk inconclusive, HADH2 inhib 0.199µM* and HSD17B inh 12.6µM*.
For N#Cc1ccccc1NC(=O)c1ccccc1OCC(=O)Nc1ccc2c(c1)oc1ccccc12 the results were AID923 -2.0%, 4MU fluor inactive, A350 fluor inactive, CRE-bla Fsk -6.3%, HADH2 inhib 11.4% and HSD17B inh 8.3%.
`N#Cc1ccccc1OCC(=O)Nc1c(C(=O)C2CC2)oc2ccccc12` gave AID923 0.3%, 4MU fluor 1.17e-08M*, A350 fluor 1.1e-08M*, CRE-bla Fsk inconclusive, HADH2 inhib -10.9% and HSD17B inh 31.6µM*.
For O=C(c1ccccc1)c1ccc(N2CCCC2)cc1 the results were AID923 6.4%, CRE-bla Fsk 11.8%, HADH2 inhib -13.5% and HSD17B inh 36.1%.
O=C(c1ccccc1)[C@@H]1O[C@H]1c1ccc(-c2ccccc2)cc1 was read as AID923 -2.5%, CRE-bla Fsk inconclusive, HADH2 inhib 0.9% and HSD17B inh -6.0%.
N#CC1=C(N)N(c2ccccc2)C2=C(C(=O)CCC2)C1c1cccs1 (stereo unspecified) was read as AID923 1.2%, 4MU fluor 1.35e-08M*, A350 fluor 1.38e-08M*, CRE-bla Fsk -6.5%, HADH2 inhib 12.6µM* and HSD17B inh 15.8µM*.
Screening CC(C)(C)n1nc2c(c1NC(=O)c1cccc(C(F)(F)F)c1)CS(=O)C2 (stereo unspecified) returned AID923 1.0%, 4MU fluor inactive, A350 fluor inactive, CRE-bla Fsk -0.9%, HADH2 inhib -0.9% and HSD17B inh 0.9%.
`CCOC(=O)N1CCC(N2Cc3cccc(C(=O)Nc4ccc(OC)c(OC)c4)c3C2=O)CC1` gave AID923 2.1%, CRE-bla Fsk inconclusive, HADH2 inhib 1.2% and HSD17B inh -2.6%.
Screening CCC1OC(=O)C(C)[C@@H](O[C@H]2C[C@@](C)(OC)C(O)C(C)O2)C(C)[C@@H](O[C@@H]2OC(C)CC(N(C)C)C2O)[C@](C)(O)CC(C)/C(=N\OCOCCOC)[C@H](C)C(O)[C@]1(C)O (stereo partly specified) returned AID923 -0.8% and HSD17B inh 5.6%.
For CN1CCN(c2nc(N3CCN(CCO)CC3)nc3ccccc23)CC1 the results were AID923 -0.7%, 4MU fluor 4.8e-08M*, A350 fluor 4.68e-08M*, CRE-bla Fsk -10.5%, HADH2 inhib 14.6% and HSD17B inh -6.0%.
O=C(Nc1nccs1)c1c(O)c2cccc3c2n(c1=O)CCC3 was read as AID923 1.4%, 4MU fluor 1.65e-08M*, A350 fluor 1.68e-08M*, CRE-bla Fsk -6.1%, HADH2 inhib 7.5% and HSD17B inh 0.1%.
For CCCC(=O)Nc1cc(C)c(NC(=O)c2ccncc2)cn1 the results were AID923 -1.7%, 4MU fluor inactive, A350 fluor inactive, CRE-bla Fsk 3.6%, HADH2 inhib -10.6% and HSD17B inh -2.2%.
